Activity calls are given as the source filed them. No stated cut-off is given here; in the data, active means activation above about 85%; inactive means the rest.
Target: Peroxisome proliferator-activated receptor gamma (Homo sapiens) (UniProt P37231)
Assay: PPARg partial agonist activation, primary screen, cell-based, luciferase reporter, luminescence (AID 504452);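 further: Cos-1 cells carrying PPARgamma and a response element luciferase reporter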
Details: at 5 µM, stronger effect = higher value; activation (% of full agonist control): measured here: relative to full agonist control

Peroxisome proliferator-activated receptor gamma (Homo sapiens), sequence (P37231 whole entry, looked up): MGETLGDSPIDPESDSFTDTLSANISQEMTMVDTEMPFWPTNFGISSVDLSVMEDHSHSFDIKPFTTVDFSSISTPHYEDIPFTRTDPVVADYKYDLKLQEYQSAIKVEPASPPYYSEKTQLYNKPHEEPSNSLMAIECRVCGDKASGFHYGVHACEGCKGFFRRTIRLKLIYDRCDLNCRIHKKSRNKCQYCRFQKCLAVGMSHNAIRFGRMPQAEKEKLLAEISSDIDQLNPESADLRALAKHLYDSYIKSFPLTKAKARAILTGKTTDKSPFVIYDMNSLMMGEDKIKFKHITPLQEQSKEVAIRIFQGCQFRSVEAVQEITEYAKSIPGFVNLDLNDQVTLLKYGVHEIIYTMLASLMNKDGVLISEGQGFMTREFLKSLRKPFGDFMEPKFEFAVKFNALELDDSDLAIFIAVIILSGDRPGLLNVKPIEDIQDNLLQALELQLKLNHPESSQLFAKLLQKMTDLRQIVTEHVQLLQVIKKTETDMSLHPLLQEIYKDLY

SMILES | activation (% of full agonist control) [%] | activation (% of partial agonist control)
O=C(Cc1cccs1)N1CCCC(c2nc3c(nnn3Cc3ccc(F)cc3)c(=O)[nH]2)C1 (centres undefined) | 32.7 | 72.5% (inactive)
O=C(NCc1ccccc1F)C(=O)NCC1CCCN1S(=O)(=O)c1ccccc1 (centres undefined) | 16.1 | 35.6% (inactive)
O=C(NC(Cc1ccccc1)C(=O)O)/C(=C/c1ccc([N+](=O)[O-])cc1)NC(=O)c1ccco1 (centres undefined) | 35.3 | 78.1% (inactive)
CCOc1cccc(C2C(C(=O)c3ccco3)=C(O)C(=O)N2c2nnc(C)s2)c1 (centres undefined) | 31.8 | 70.4% (inactive)
CN(C(=O)CS(=O)(=O)c1cn(CC(=O)N2CCCC2)c2ccccc12)c1ccccc1 | 24.5 | 54.2% (inactive)
CC(Oc1ccc(F)cc1)C(=O)Nc1cc(S(=O)(=O)N2CCOCC2)ccc1N1CCCC1 (centres undefined) | 33.9 | 75.1% (inactive)
Cc1cc(C)c2nc(N3C(=O)C(O)=C(C(=O)c4ccco4)C3c3ccc(O)cc3)sc2c1 (centres undefined) | 40.2 | 89.1% (active)
Cc1ccc(/C(O)=C2/C(=O)C(=O)N(c3ccccn3)C2c2cccc([N+](=O)[O-])c2)cc1 (centres undefined) | 34.1 | 75.6% (inactive)
Cc1nc2ccccn2c1/C(O)=C1\C(=O)C(=O)N(CCN2CCOCC2)C1c1ccncc1 (centres undefined) | 26.2 | 58.1% (inactive)
O=C(Cn1nc(Cc2ccncc2)c2ccccc2c1=O)N1CCN(C(=O)c2ccco2)CC1 | 36.2 | 80.2% (inactive)
Cc1cc(N2C(=O)C(O)=C(C(=O)c3ccco3)C2c2cccc(Oc3ccccc3)c2)no1 (centres undefined) | 32.2 | 71.3% (inactive)
COc1ccc(O)c(C(=O)c2cc(C#N)c(=O)n(-c3ccc(Cl)cc3)c2)c1 | 40 | 88.5% (active)

— PubChem BioAssay AID504452 (The Scripps Research Institute Molecular Screening Center, 2011)
